# PubChem BioAssay AID720597 (Broad Institute, 2013)
# Potency and affinity values are given separately. Values without a mark were called inactive.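 The calls were made as follows: active = fitted half-maximal dose no more than twice the top valid tested dose, for compounds that lower signal; inconclusive = fit invalid, or curve flat with activity between -70 and -30; inactive = potency past limit, curve flat within ±30, or signal increasing.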
# Molecular target: NAD-dependent protein deacylase sirtuin-5, mitochondrial (Homo sapiens) (UniProt Q9NXA8)
# Assay: SIRT5 deacylase inhibitors, dose response, biochemical, fluorescence imaging, cherry-pick, set 6 (AID 720597);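 also: lower AMC signal can also come from blocking the trypsin step; 0% = median of neutral control wells and -100% = median of positive control wells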
# Settings: Purified SirT5, succinyl-peptide-AMC/trypsin fluorescence; series mostly up to 15 µM; activity change, negative = inhibition: at the top concentration
# Chain of NAD-dependent protein deacylase sirtuin-5, mitochondrial (Homo sapiens) (Q9NXA8 whole entry, looked up): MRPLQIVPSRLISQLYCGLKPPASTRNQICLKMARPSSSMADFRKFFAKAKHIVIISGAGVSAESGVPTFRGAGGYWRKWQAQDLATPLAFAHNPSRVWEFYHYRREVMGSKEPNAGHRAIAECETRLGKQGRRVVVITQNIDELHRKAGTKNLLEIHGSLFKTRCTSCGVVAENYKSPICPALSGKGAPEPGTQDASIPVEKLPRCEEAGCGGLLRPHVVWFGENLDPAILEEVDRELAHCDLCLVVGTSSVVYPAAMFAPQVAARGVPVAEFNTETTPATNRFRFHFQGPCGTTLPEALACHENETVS
row,SMILES,"activity change, negative = inhibition"
1,O=C(CN1CCOCC1)N1CCCCN2[C@H](C1)[C@H](c1ccc(-c3ccccc3F)cc1)[C@@H]2CO,24.7%
2,COc1ccc(S(=O)(=O)Nc2ccc3c(c2)C(=O)N([C@@H](C)CO)C[C@@H](C)[C@H](CN(C)Cc2ccc(C(F)(F)F)cc2)OCCCC[C@H](C)O3)cc1,-2.54%
3,COc1ccc(S(=O)(=O)N(C)C[C@H]2Oc3cc(C#CC4CCCC4)ccc3S(=O)(=O)N([C@@H](C)CO)C[C@@H]2C)cc1,7.83%
4,C[C@@H]1CN([C@@H](C)CO)S(=O)(=O)c2ccc(/C=C/c3ccccc3)cc2O[C@H]1CN(C)C(=O)c1ccc2c(c1)OCO2,-8.88%
5,C[C@H]1CN([C@@H](C)CO)C(=O)c2c(c3ccccc3n2C)-c2ccccc2CO[C@H]1CN(C)Cc1cccc2c1OCCCO2,0.028%
6,C[C@@H]1CN([C@H](C)CO)C(=O)c2cc(C#CC(C)(C)O)cnc2O[C@H]1CN(C)C(=O)CC1CC1,26.7%
7,O=C(Nc1ccccc1F)N1CC(=O)N2[C@H](C1)[C@@H](c1ccc(C#CC3CCCC3)cc1)[C@@H]2CO,23.2%
8,COc1ccc(S(=O)(=O)N(C)C[C@H]2OCCCC[C@@H](C)Oc3ccc(NS(=O)(=O)c4ccc(F)cc4)cc3C(=O)N([C@H](C)CO)C[C@H]2C)cc1,4.18%
9,COc1ccc(S(=O)(=O)Nc2ccc3c(c2)C(=O)N([C@@H](C)CO)C[C@@H](C)[C@@H](CN(C)Cc2ccc(C(F)(F)F)cc2)OCCCC[C@H](C)O3)cc1,-25.7%
10,C[C@H]1CN([C@@H](C)CO)C(=O)c2cc(NC(=O)C3CC3)ccc2O[C@H]1CN(C)S(=O)(=O)c1cn(C)cn1,-9.34%
11,C[C@@H]1CCCCO[C@H](CN(C)C(=O)Nc2ccc(F)cc2)[C@@H](C)CN([C@H](C)CO)C(=O)c2cc(NC(=O)Nc3ccc(F)cc3)ccc2O1,21%
12,COc1ccc(-c2ccc([C@@H]3[C@H]4CN(C(=O)Cc5ccccn5)CC(=O)N4[C@H]3CO)cc2)cc1,-14.6%
13,Cc1ccc(S(=O)(=O)N(C)C[C@H]2OCCCC[C@H](C)Oc3ccc(NS(=O)(=O)c4ccc(Cl)cc4)cc3C(=O)N([C@@H](C)CO)C[C@H]2C)cc1,-27.4%
14,C[C@@H]1CN([C@@H](C)CO)S(=O)(=O)c2ccc(C#Cc3cccc(F)c3)cc2O[C@@H]1CN(C)S(=O)(=O)c1ccccc1F,3.7%
15,C[C@H]1CN([C@@H](C)CO)S(=O)(=O)c2ccc(C#Cc3ccc(F)cc3)cc2O[C@@H]1CN(C)C(=O)NC1CCCCC1,-2.87%
16,O=C(Nc1cc(F)ccc1F)N1CC(=O)N2[C@H](C1)[C@@H](c1ccc(C#CC3CCCCC3)cc1)[C@@H]2CO,8.23% [at 3.8 µM]
17,COc1ccc(S(=O)(=O)Nc2ccc3c(c2)C(=O)N([C@H](C)CO)C[C@@H](C)[C@H](CN(C)Cc2ccc(C(F)(F)F)cc2)OCCCC[C@H](C)O3)cc1,-14.8%
18,O=C(O)[C@@H]1[C@@H](CO)[C@@H]2Cn3c(ccc(-c4ccccc4F)c3=O)[C@@H]2N1Cc1ccccc1,-19.4%
19,C[C@@H]1CN([C@@H](C)CO)S(=O)(=O)c2ccc(C#CC(C)(C)O)cc2O[C@@H]1CN(C)Cc1ccc(-c2ccccc2)cc1,-5.45%
20,CN(C)C(=O)c1cccc(-c2ccc([C@H]3[C@@H](CO)N4CCCCN(S(C)(=O)=O)C[C@H]34)cc2)c1,-13.1%

row,SMILES,"activity change, negative = inhibition"
1,Cc1ccc(S(=O)(=O)N(C)C[C@@H]2OCCCC[C@@H](C)Oc3ccc(NS(=O)(=O)c4ccc(F)cc4)cc3C(=O)N([C@@H](C)CO)C[C@@H]2C)cc1,-6.02%
2,C[C@@H]1CN([C@H](C)CO)C(=O)c2c(c3ccccc3n2C)-c2ccccc2CO[C@H]1CN(C)Cc1cccc2c1OCCCO2,-1.05%
3,COc1ccc(S(=O)(=O)Nc2ccc3c(c2)C(=O)N([C@@H](C)CO)C[C@H](C)[C@@H](CN(C)Cc2ccc(C(F)(F)F)cc2)OCCCC[C@@H](C)O3)cc1,-1.58%
4,C[C@H]1CN([C@@H](C)CO)C(=O)c2cccc(NC(=O)c3ccncc3)c2O[C@H]1CN(C)S(C)(=O)=O,16.1%
5,O=C(NC1CCCC1)N[C@@H]1CC[C@H](CC(=O)N2CCOCC2)O[C@H]1CO,8.82%
6,C[C@@H]1CN([C@@H](C)CO)C(=O)c2cc(C#CCN(C)C)cnc2O[C@@H]1CN(C)Cc1ccncc1,-5.47%
7,O=C(C[C@@H]1CC[C@@H](NS(=O)(=O)c2ccc(F)cc2)[C@@H](CO)O1)N1CCC(Cc2ccccc2)CC1,-27.4%
8,C[C@H]1CN([C@@H](C)CO)C(=O)c2cc(C#CCC3CCCC3)cnc2O[C@H]1CN(C)C(=O)c1cnccn1,-15.1%
9,Cc1ccc(S(=O)(=O)N(C)C[C@H]2OCCCC[C@H](C)Oc3ccc(NS(=O)(=O)c4ccc(F)cc4)cc3C(=O)N([C@H](C)CO)C[C@H]2C)cc1,-18.5%
10,C[C@H]1CN([C@@H](C)CO)C(=O)Cc2cc(NS(=O)(=O)c3ccccc3)ccc2O[C@H]1CN(C)Cc1ccc(C(=O)Nc2ccccc2N)cc1,-11.8%
11,OC[C@@H]1[C@H](c2ccccc2)C2(CN(Cc3nccs3)C2)N1Cc1cccnc1,30.3%
12,C[C@H]1CN([C@@H](C)CO)S(=O)(=O)c2ccc(C#Cc3ccc(F)cc3)cc2O[C@@H]1CN(C)S(=O)(=O)c1ccc(F)cc1,-5.82%
13,C[C@H]1CN([C@@H](C)CO)S(=O)(=O)c2ccc(/C=C/c3ccccc3)cc2O[C@H]1CN(C)C(=O)NC1CCCC1,2.54%
14,CCS(=O)(=O)N1CC2(CN(Cc3cccc(Cl)c3)[C@H](CO)c3c2c2ccc(OC)cc2n3C)C1,11.6%
15,Cc1ccc(S(=O)(=O)N(C)C[C@@H]2OCCCC[C@@H](C)Oc3ccc(NS(=O)(=O)c4ccc(F)cc4)cc3C(=O)N([C@@H](C)CO)C[C@H]2C)cc1,11%
16,C[C@H](CO)N1C[C@H](C)[C@H](CN(C)S(=O)(=O)c2ccccc2F)Oc2cc(C#Cc3cccc(F)c3)ccc2S1(=O)=O,4.83%
17,C[C@@H]1CN([C@@H](C)CO)S(=O)(=O)c2ccc(/C=C/c3ccccc3)cc2O[C@@H]1CN(C)C(=O)Nc1cc(F)ccc1F,-20.6%
18,CC(C)(C)NC(=O)CSc1nnc(-c2ccco2)n1-c1ccccc1,-10.4% [at 16 µM]
19,Cc1ccc(S(=O)(=O)N(C)C[C@H]2OCCCC[C@@H](C)Oc3ccc(NS(=O)(=O)c4ccc(Cl)cc4)cc3C(=O)N([C@@H](C)CO)C[C@@H]2C)cc1,-24.6%
